Measurements taken from PubChem BioAssay (Tox21).
Records with an inconclusive call do not appear. A number with no mark means an inactive call. Calls of active or inactive are those of the source. Calls follow the shape of the dose curve; as a rule, active = well fitted activation curve with a large enough effect in the signal ratio in the repeat runs (not every such curve was filed as active); inconclusive = weak or mixed curves; inactive = flat fitted curve, though single readings scatter; the % refers to the signal ratio.

Assay: qHTS assay to identify small molecule agonists of H2AX (AID 1224845)
Conditions: CHO-K1 phospho-H2AX Ser139 HTRF, 3 h; series mostly up to 154 µM
Excerpt: National Center for Advancing Translational Sciences [NCATS]
NIH Chemical Genomics Center [NCGC]
U.S. Environmental Protection Agency [EPA]
National Institutes of Environmental Health Sciences [NIEHS]
National Toxicology Program [NTP]
U.S. Food and Drug Administration [FDA]
HTRF phospho-H2AX (Ser139) assay (Cisbio Bioassays, US) enables the quantitative detection of the histone variant H2AX when phosphorylated on serine 139. When double-stranded DNA breaks, either by ionizing radiation or endogenous physiological processes, H2AX becomes phosphorylated at Ser139. This phospho-Ser139 serves as a sensitive biomarker for the detection of such breaks, localizing the site of DNA repair. So, HTRF phospho-H2AX Ser139 is a pertinent assay to study genome stability, the cell cycle, DNA repair, and it serves as a biomarker for cancer, and to understand aging. Wild type CHO-K1 cells were used to identify the inducers of Phospho-H2AX Ser 139 from the Tox21 10K compound collections.
Tox21 Assay Protocol Summary:
The CHO-K1 cells suspended in culture medium containing 10% FBS were dispensed at 1000 cells/ 3 ul/well in 1536-well white wall/solid bottom plates (Greiner Bio-One North America, NC) using a Multidrop Combi (Thermo Fisher Scientific Inc., Waltham, MA). After the assay plates were incubated at 37C overnight, 23 nl of compounds at 15 concentrations (from 5-48 columns) or positive control (from 1 to 4 columns) were transferred to the assay plates using a Pintool station (Wako, San Diego, CA) into each well resulting in a final DMSO concentration of 0.76%. After 3hr incubation at 37C, 1 uL/well Supplemented Lysis buffer (diluted 100 fold blocking reagent in lysis buffer) (HTRF Phospho-H2A.X (S139) Assay kit from Cisbio US Inc., Bedford, MA) was added using a Flying Reagent Dispenser (FRD) (Aurora Discovery, CA). After 10sec spin at 1000 rpm in a plate centrifuge, the assay plates were incubated at room temperature for 30 min. Then followed by the addition of 1 uL/well detection buffer (containing a mixture of two antibodies, one labeled with cryptate, Anti pH2AX (S139)-K and another labeled with d2, Anti H2AX-d2) using FRD. After incubation at room temperature for 24 hr, the time resolved fluorescence at excitation 320 nm and emissions at 665 nm and 620 nm was measured using an Envision plate reader (PerkinElmer, Waltham, MA).
% is scaled to controls: 0 for no effect and ±100 for the full control effect.

Row | SMILES | outcome | activation (H2AX phosphorylation)
1 | O=[N+]([O-])c1ccc(Oc2ccc([N+](=O)[O-])cc2)cc1 | inactive | 
2 | C[C@H]1O[C@@H](n2cc(F)c(=O)[nH]c2=O)[C@H](O)[C@@H]1O | inactive | 
3 | C=CCOc1nc(OCC=C)nc(OCC=C)n1 | inactive | 
4 | FC(F)(F)C(F)(F)C(F)(F)C(F)(F)C(F)(F)C(F)(F)C(F)(F)C(F)(F)C(F)(F)C(F)(F)F |  | -0.945% [at 14 µM]
5 | Cc1nccn1CC1CCc2c(c3ccccc3n2C)C1=O (stereo not given) | inactive | 
6 | CO[Si](CCCNCCC[Si](OC)(OC)OC)(OC)OC | inactive | 
7 | N#CCN(CC#N)CCN(CC#N)CC#N | inactive | 
8 | CCC(=O)/C=C/c1ccc(OC)cc1 | inactive | 
9 | O=C(O)C1CCC1 | inactive | 
10 | Nc1cc(C(Cl)=C(Cl)Cl)c(S(N)(=O)=O)cc1S(N)(=O)=O | inactive | 
11 | O=[N+]([O-])c1ccc(CCO)cc1 | inactive | 
12 | COC(=O)C1=C(C)NC(C)=C(C(=O)OCC(C)=O)C1c1ccccc1[N+](=O)[O-] (stereo not given) | inactive | 
13 | COC(C(=O)O)c1ccccc1 (stereo not given) | inactive | 
14 | C1=C\CC/C=C\CC/C=C\CC/1 | inactive | 
15 | CCCCCCCCC=O | inactive | 
16 | CN(C)N=Nc1ccccc1 | inactive | 
17 | C=C(C)C(=O)OCCCCCCCCCCCCCCCCCC |  | 0.951% [at 31.6 µM]
18 | C=CC(=O)N1CCOCC1 | inactive | 
19 | Cn1cnc2c(=O)[nH]c(N)nc21 | inactive | 
20 | CC1=CC(C)C(C=O)C(C)C1 (stereo not given) | inactive | 

Row | SMILES | outcome | activation (H2AX phosphorylation)
21 | OCC(O)[C@@H](O)[C@H](O)[C@H](O)CO[C@H]1O[C@H](CO)[C@@H](O)[C@H](O)[C@H]1O (stereo not given in full) | inactive | 
22 | CN(C)CCn1nnnc1SCC1=C(C(=O)O)N2C(=O)[C@@H](NC(=O)Cc3csc(N)n3)[C@H]2SC1 | inactive | 
23 | OCc1ccccn1 | inactive | 
24 | C=C(C)[C@H]1CC=C(C)CC1 | inactive | 
25 | NCCN1CCNC1=O | inactive | 
26 | CCCCCCCCCCCCCCCCCC(=O)OCCCCCCCCCCCCCC(C)C | inactive | 
27 | C=C(C)C1CC=C(C)C(O)C1 (stereo not given) | inactive | 
28 | CCCCNc1ccccc1 | inactive | 
29 | CCOC(=O)Nc1ccc2c(c1)N(C(=O)CCN1CCOCC1)c1ccccc1S2 | inactive | 
30 | CC(C)(O)C(=O)c1ccc(OCCO)cc1 | inactive | 
31 | Cc1c(F)cc2c(=O)c(C(=O)O)cn3c2c1CCC3C (stereo not given) | inactive | 
32 | CC(=O)CCc1ccc(O)cc1 | inactive | 
33 | Fc1ccccc1-c1ccccc1 | inactive | 
34 | C=C(C)C(=O)OCCC(C)OC(=O)C(=C)C (stereo not given) | inactive | 
35 | CO[Si](OC)(OC)OC | inactive | 
36 | C=CCSCC1Nc2cc(Cl)c(S(N)(=O)=O)cc2S(=O)(=O)N1 (stereo not given) | inactive | 
37 | CC(C)COC(=O)c1ccccc1O | inactive | 
38 | Cc1onc(-c2ccccc2)c1-c1ccc(S(N)(=O)=O)cc1 | inactive | 
39 | CC(C)COC(=O)C(C)C | inactive | 
40 | Cc1ccc(N)cc1[N+](=O)[O-] | inactive | 
